Assay outcomes from PubChem BioAssay.
PLK1 PBD block – blocks phosphopeptide binding to human PLK1 polo-box domain. Potency, µM, for inactives: max response, negative = inhibition, usual class: inhibitors. actives 2.8% (n = 360,000). Plk1 PBD binding of FITC phosphopeptide, fluorescence polarization. AID 720504. P53350; further: series mostly up to about 57 µM; on the % scale 0 is the no-effect control and ±100 the full control effect; nearly all actives have a fitted effect of over 65% in size
BAZ2B block – blocks human BAZ2B | Potency, µM (highest dose often 114 µM), for inactives: top-dose activity change, negative = inhibition, most hits filed as inhibitors | actives 4.4% (n = 360,000) | AID 504333 | AlphaScreen BAZ2B-H3K14Ac peptide displacement | Q9UIF8; further: on the % scale 0 is the no-effect control and ±100 the full control effect; nearly all actives have a fitted effect of over 60% in size
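BAZ2B 50 nM plus b-H3(5-23)K14Ac 50 nM, PBS pH 7.4/0.01% Tween-20, 30 min RT; compound added (max 110 uM), 30 min RT; streptavidin donor/Ni-chelate acceptor beads 10 ug/mL final, 20 min dark; AlphaScreen read.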
L3MBTL1 block – inhibitors of human L3MBTL1; AlphaScreen L3MBTL1–H3K9me1 peptide binding; Potency, µM (top dose mostly 57.1 µM), for inactives: top-dose activity, negative = inhibition, most hits filed as inhibitors; Q9Y468; actives 0.66% (n = 230,000); further: on the % scale 0 is the no-effect control and ±100 the full control effect; nearly all actives have a fitted effect of over 60% in size
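Read-out is AlphaScreen signal from streptavidin donor and nickel chelate acceptor beads (10 ug/mL final each) bridging L3MBTL1 (50 nM) and biotinylated K9-monomethylated H3(1-15) peptide (75 nM), after 30 min compound exposure at room temperature.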
VDR inhibitor – blocks the human vitamin D receptor; P11473; VDR-SRC2-3 peptide fluorescence polarization, 2 h; actives 0.93% (n = 400,000); Potency, µM, for the others: max response, negative = inhibition, most hits filed as inhibitors; AID 504847; further: on the % scale 0 is the no-effect control and ±100 the full control effect
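Compounds are added to VDR with labelled SRC2-3 coactivator peptide and held 2 h at room temperature. Inhibition of the VDR–peptide interaction is then read as a change in fluorescence polarization.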
HP1b chromo inh – HP1-beta chromodomain-methylated histone interaction inhibition; AlphaScreen HP1-beta / biotin-H3K9me3 peptide binding; Potency, µM (highest dose often 114 µM), for the others: at the top dose activity change, negative = inhibition, most hits filed as inhibitors; AID 540317; P83916; actives 0.56% (n = 390,000); further: nearly all actives have a fitted effect of over 70% in size
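HP1-beta protein (50 nM final) preincubated 30 min at room temperature with biotinylated H3(1-18)K9me3 peptide (50 nM) in PBS pH 7.4, 0.01% Tween-20, then compound added for 30 min. AlphaScreen streptavidin donor/nickel chelate acceptor beads (10 ug/mL final), 30 min dark, luminescence read.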
JMJD2A Tudor inh – JMJD2A Tudor domain (human) inhibition; O75164; AlphaScreen JMJD2A-Tudor / H3K4me3 peptide binding; Potency, µM (series often up to 114 µM), without a hit: top-dose activity change, negative = inhibition, actives largely listed as inhibitors; actives 4.4% (n = 390,000); further: on the % scale 0 is the no-effect control and ±100 the full control effect; nearly all actives have a fitted effect of over 50% in size
Target sequence (O75164 whole entry, looked up, the tested form may be a part): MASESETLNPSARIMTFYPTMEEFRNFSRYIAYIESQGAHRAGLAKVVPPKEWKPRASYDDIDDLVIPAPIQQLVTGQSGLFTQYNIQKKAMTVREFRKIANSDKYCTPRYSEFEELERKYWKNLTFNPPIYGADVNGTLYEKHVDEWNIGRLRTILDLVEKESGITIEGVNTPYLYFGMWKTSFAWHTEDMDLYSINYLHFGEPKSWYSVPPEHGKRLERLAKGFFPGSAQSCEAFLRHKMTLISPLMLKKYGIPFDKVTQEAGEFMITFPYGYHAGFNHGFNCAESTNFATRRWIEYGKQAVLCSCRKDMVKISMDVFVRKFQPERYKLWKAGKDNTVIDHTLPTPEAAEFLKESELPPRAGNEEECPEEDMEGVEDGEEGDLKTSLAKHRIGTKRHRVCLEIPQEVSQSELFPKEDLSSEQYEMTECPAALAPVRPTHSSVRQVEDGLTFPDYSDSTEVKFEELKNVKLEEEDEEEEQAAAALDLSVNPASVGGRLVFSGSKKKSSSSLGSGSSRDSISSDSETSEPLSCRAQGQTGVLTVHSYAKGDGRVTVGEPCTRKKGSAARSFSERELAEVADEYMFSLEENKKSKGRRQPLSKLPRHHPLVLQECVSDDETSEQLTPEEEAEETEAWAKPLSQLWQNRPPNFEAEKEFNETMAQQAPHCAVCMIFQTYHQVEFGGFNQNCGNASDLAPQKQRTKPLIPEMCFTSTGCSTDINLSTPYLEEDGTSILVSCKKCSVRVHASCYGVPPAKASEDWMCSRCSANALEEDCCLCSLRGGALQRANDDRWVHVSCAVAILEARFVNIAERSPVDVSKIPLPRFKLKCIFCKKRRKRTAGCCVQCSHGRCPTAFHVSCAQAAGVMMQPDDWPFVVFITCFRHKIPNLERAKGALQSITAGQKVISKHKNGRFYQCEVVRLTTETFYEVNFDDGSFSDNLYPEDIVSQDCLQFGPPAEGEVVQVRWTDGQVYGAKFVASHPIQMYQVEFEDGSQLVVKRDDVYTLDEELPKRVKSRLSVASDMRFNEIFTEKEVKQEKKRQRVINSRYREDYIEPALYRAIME
* marks the source's active call; other numbers are inactive results; ? = inconclusive; · = no result given; [ ] = another dose, or the depositor's remark. This is a sample that favours compounds with a hit; in the whole collection about 6.9% have one here. The call rests on the fitted dose curve; in most records, active means well fitted curve in the direction sought with a large enough effect; inconclusive means small, poorly fitted or top-dose-only effect, or another doubt; inactive means no such curve, though single readings can be large; an effect the other way counts as inactive or inconclusive. Potency means the concentration at half of the fitted maximal effect.

SMILES | PLK1 PBD block | BAZ2B block | L3MBTL1 block | VDR inhibitor | HP1b chromo inh | JMJD2A Tudor inh
COc1ccccc1/C=N/Nc1nncc2ccccc12 | -8% | -33% | -11% | -1% | -30% | ?
COc1cccc(CN2C(=O)c3ccccc3Sc3ccc(C(=O)NCCc4ccc(Cl)cc4)cc32)c1 | · | · | · | -5% | 28% | -15%
N#Cc1c2c(c(-c3ccccc3Cl)[nH]c1=S)CCCC2 | 17µM* | -20% | -8% | 3% | 14% | -21%
Cc1ccc(S(=O)(=O)Nc2cccc3ccccc23)cc1 | · | · | · | 15% | 12% | -11%
S=C(Cc1cccnc1)N1CCOCC1 | 24µM* | 2% | 11% | ? | ? | 79µM*
O=C(NC(c1ccccc1)c1ccccc1)c1ccc(=O)[nH]n1 | 24µM* | ? | 0% | -17% | -10% | -13%[11.4 µM]
CCOC(=O)C1=C(C)N(c2ccc(C)c(C)c2)C(=O)/C1=C\c1ccco1 | -4% | 32µM* | -7% | -6% | -51% | 32µM*
Cc1ccc(-c2nc(C)c(CCNS(=O)(=O)c3ccc(F)c(C(F)(F)F)c3)s2)cc1 | · | 1% | · | 3% | 25%[57 µM] | -14%
COc1ccc(-c2cc3ccccc3n2CC(O)Cn2nc(C)cc2C)cc1 (stereo not drawn) | -8% | -11% | -11% | 7% | 11% | -31%
CCC/C(O)=C1\C(=O)CC(C)(C)CC1=Nc1ccccc1O | 13µM* | 0% | -3% | 79µM* | -22% | ?
O=C(Nc1ccc(S(=O)(=O)N(Cc2ccccc2)c2ccccc2)cc1)c1ccc([N+](=O)[O-])cc1 | · | -19% | · | 0% | -19% | -33%
CCCCC(=O)N(C)c1c(C)nc2ccc(C(=O)N(C)CCN(C)C)cn12 | -4% | · | · | · | · | ·
COCCn1c(SCC(=O)Nc2ccccc2OC)nc2ccccc2c1=O | -8% | 2% | 3% | 8% | 26% | -13%
CO[C@@]1(NC(=O)C2SC(=C(C(N)=O)C(=O)O)S2)C(=O)N2C(C(=O)O)=C(CSc3nnnn3C)CS[C@@H]21 (stereo partly drawn) | -8% | 50µM* | 7.9µM* | -18% | -2% | 25µM*
CCn1c(=O)c2sccc2n(CC(=O)NCCC2=CCCCC2)c1=O | -5% | -15% | · | 4% | 15% | -5%
Cc1ccc(NC(=O)Cn2c(=O)n(CCCCC(=O)NCCc3ccccc3)c(=O)c3ccccc32)c(C)c1 | · | 1% | · | -7% | 34% | -8%
Cc1c(C(=O)N(C)CCC#N)oc2ccc(S(=O)(=O)N3CC(C)CC(C)C3)cc12 (stereo not drawn) | 19µM* | -12% | · | ? | 8% | ?
CCOC(=O)c1c(NC(=O)c2ccccc2C)sc2c1CCCC2 | · | -1% | · | 79µM* | 66% | 85%
Cc1cnc(C(=O)O)cn1 | · | · | · | 2% | · | ·
O=C(C=Cc1ccccc1Cl)c1ccccc1 | -16% | · | · | 35µM* | 38%[57 µM] | 62%
CCOC(=O)c1c(C)[nH]c(C2=NNC(=NC3CC3)SC2)c1C | 30µM* | -32% | -21% | 8.9µM* | ? | ?
Cc1ccc2ncnc(NCc3ccco3)c2c1 | · | · | · | -5% | 5%[57 µM] | -5%[57.1 µM]
O=C(CO)N/N=C/c1ccccc1F | 1% | 2% | -1% | -16% | 33% | -8%
O=C(O)CCCCCn1c(O)c(C=C2N=c3ccccc3=N2)sc1=S | -13% | 50µM* | -6% | 1% | -2% | -32%
CC(C)(C)[C@H]1CCC(=O)N([C@H](CSc2ccccc2)Cc2ccccc2)CC1 | -19% | 0% | 1% | -21% | 45% | 4%
CN1CCN(C(c2ccc(F)cc2)c2ccc3cccnc3c2O)CC1 (stereo not drawn) | ? | · | · | -17% | 47% | 9%
O=C(O)CCSc1ccccn1 | 13µM* | 1% | -1% | -9% | 17% | -16%
Cc1nc2ccccn2c1C(=O)NN=C1CCCC1 | -19% | -16% | ? | -19% | 17% | -25%
